In the library only some 12% were active in any assay of this set; here they are far more common.
HP1b chromo inh – HP1-beta chromodomain-methylated histone interaction inhibition; AlphaScreen HP1-beta / biotin-H3K9me3 peptide binding; Potency, µM (highest dose often 114 µM), for the others: top-dose activity change, negative = inhibition, most hits filed as inhibitors; hit rate 0.56% among 390,000; further: potency means the concentration at half of the fitted maximal effect; nearly all actives have a fitted effect of over 70% in size
Target sequence (P83916 whole entry, looked up): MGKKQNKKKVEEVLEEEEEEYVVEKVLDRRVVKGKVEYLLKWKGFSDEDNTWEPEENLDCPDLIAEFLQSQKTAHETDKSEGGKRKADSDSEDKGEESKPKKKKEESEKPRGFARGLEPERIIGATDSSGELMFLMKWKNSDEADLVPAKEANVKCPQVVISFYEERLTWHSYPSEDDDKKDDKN
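Compound inhibition of the preformed complex between 50 nM HP1-beta and 50 nM biotinylated H3K9me3 peptide was read by AlphaScreen. Buffer was PBS pH 7.4 with 0.01% Tween-20. Incubations ran 30 min at room temperature, with 10 ug/mL donor/acceptor beads.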
PLK1 PBD inh – PLK1 (human) polo-box domain binding inhibition; P53350; Plk1 PBD binding of FITC phosphopeptide, fluorescence polarization; Potency, µM, without a hit: max response, negative = inhibition, most hits filed as inhibitors; hit rate 2.8% among 360,000; further: potency means the concentration at half of the fitted maximal effect; series mostly up to about 57 µM; on the % scale 0 is the no-effect control and ±100 the full control effect; nearly all actives have a fitted effect of over 65% in size
G9a inh-1 – inhibitors of human histone lysine methyltransferase G9a. Q96KQ7. Potency, µM (doses to about 102 µM), without a hit: at the highest dose activity, negative = inhibition, hits mostly inhibitors. hit rate 8.8% among 350,000. G9a H3K9 monomethylation, AlphaScreen, 2 h; further: potency means the concentration at half of the fitted maximal effect; on the % scale 0 is the no-effect control and ±100 the full control effect; nearly all actives have a fitted effect of over 75% in size
Target sequence (Q96KQ7 913-1193 limits assumed): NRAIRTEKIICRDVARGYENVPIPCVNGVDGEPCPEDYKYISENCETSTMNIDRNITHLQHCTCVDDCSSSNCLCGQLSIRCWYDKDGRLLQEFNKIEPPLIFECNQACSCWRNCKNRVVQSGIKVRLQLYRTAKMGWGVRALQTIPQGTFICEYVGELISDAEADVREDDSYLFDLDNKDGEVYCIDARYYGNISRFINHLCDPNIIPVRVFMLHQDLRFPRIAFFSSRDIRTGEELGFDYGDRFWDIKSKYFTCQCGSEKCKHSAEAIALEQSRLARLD
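Compounds were preincubated with 20 nM G9a for 15 min, after which biotinylated H3K9 peptide (500 nM) and SAM (20 uM) started a 2 h room-temperature reaction. Monomethylated product was quantified by antibody-based AlphaScreen chemiluminescence.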
JMJD2A Tudor – inhibitors of human JMJD2A Tudor domain | AlphaScreen JMJD2A-Tudor / H3K4me3 peptide binding | Potency, µM (series often up to 114 µM), for the others: top-dose activity change, negative = inhibition, actives largely listed as inhibitors | hit rate 4.4% among 390,000 | AID 504339; further: potency means the concentration at half of the fitted maximal effect; on the % scale 0 is the no-effect control and ±100 the full control effect; nearly all actives have a fitted effect of over 50% in size
Sfp inh – Sfp phosphopantetheinyl transferase inhibition; hit rate 3.5% among 310,000; Q9F4F7; Biochemical Sfp PPTase activity, qHTS; Potency, µM, for inactives: largest response in the series, negative = inhibition, usual class: inhibitors;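 further: the enzyme is Sfp with the accession as filed and its product quenches rhodamine fluorescence; potency means the concentration at half of the fitted maximal effect; 0% = enzyme reaction without inhibitor and -100% = no enzyme wells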
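Compounds were incubated with enzyme (final 15 nM) for 15 min at room temperature before substrate addition started the reaction. Fluorescence at 525 nm excitation, 598 nm emission was recorded immediately and after 30 minutes.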
BAZ2B block – blocks human BAZ2B | Q9UIF8 | AlphaScreen BAZ2B-H3K14Ac peptide displacement | Potency, µM (highest dose often 114 µM), for inactives: at the highest dose activity change, negative = inhibition, actives largely listed as inhibitors | hit rate 4.4% among 360,000 | AID 504333; further: potency means the concentration at half of the fitted maximal effect; on the % scale 0 is the no-effect control and ±100 the full control effect; nearly all actives have a fitted effect of over 60% in size
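BAZ2B 50 nM plus b-H3(5-23)K14Ac 50 nM, PBS pH 7.4/0.01% Tween-20, 30 min RT; compound added (max 110 uM), 30 min RT; streptavidin donor/Ni-chelate acceptor beads 10 ug/mL final, 20 min dark; AlphaScreen read.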
G9a inh-2 – confirmation of human histone methyltransferase G9a inhibitors. hit rate 89% among 370. shares compounds with JMJD2A Tudor. Potency, µM, hits mostly inhibitors. AID 588344. G9a H3K9 monomethylation, AlphaScreen, 2 h; further: potency means the concentration at half of the fitted maximal effect; nearly all actives have a fitted effect of over 65% in size
RGS4 inh – inhibits human RGS4, hit validation; AID 602388; Potency, µM, hits mostly inhibitors; hit rate 80% among 25; RGS4 GAP activity, Transcreener GDP fluorescence polarization; shares compounds with JMJD2A Tudor
* marks the source's active call; other numbers are inactive results; ? = inconclusive; · = not tested or not shown; [ ] = another dose, or the depositor's remark. The call rests on the fitted dose curve; in most records, active means well fitted curve in the direction sought with a large enough effect; inconclusive means small, poorly fitted or top-dose-only effect, or another doubt; inactive means no such curve, though single readings can be large; an effect the other way counts as inactive or inconclusive.

SMILES	HP1b chromo inh	PLK1 PBD inh	G9a inh-1	JMJD2A Tudor	Sfp inh	BAZ2B block	G9a inh-2	others
COc1ccc(C(CNC(=O)c2ccc(NS(=O)(=O)c3cccc([N+](=O)[O-])c3)cc2)N2CCOCC2)cc1 (stereo unspecified)	23%	-1%	·	-27%	-3%	-1%	·
CC(Oc1ccccc1F)C(=O)NNC(=O)c1cccc(S(=O)(=O)N2CCN(C)CC2)c1 (stereo unspecified)	26%	-8%	?	-12%	·	1%	·
CCCC1(C(=O)O)NC(c2ccccc2O)C2C(=O)N(Cc3ccccc3)C(=O)C21 (stereo unspecified)	60%	-4%	?	-14%	?	?	·
CN(C)c1cccc(C(=O)Nc2cccc(F)c2)c1	14%	-9%	?	-35%	-14%	?	7.1*
Cc1nn(-c2ccccn2)c2c1C(=O)C(Br)CC2 (stereo unspecified)	?	3µM*	1.3µM*	13µM*	4µM*	·	0.25*
Fc1ccc(-c2oncc2-c2nnnn2-c2ccccc2)cc1F	71%	-3%	8%[59 µM]	-2%[57.1 µM]	8%	0%	·
CCN(CC)C(=O)C1CCN(Cc2cccc(OCc3ccccc3)c2)CC1	56µM*	-3%	2.8µM*	50µM*	-5%	35µM*	28*
COc1ccccc1C(=O)Nc1ccc(-c2nnc(SCC(=O)O)n2C)cc1	30%	-13%	?	100µM*	7%	?	8*
O=C(Nc1ccc(N2CCCCCC2)cc1)c1ccccc1Cl	35µM*	-1%	2.5µM*	32µM*	-10%	28µM*	7.1*
CCOc1c(Cl)cc(CNc2ccc(N3CCCC3)cc2)cc1OC	45µM*	?	2.8µM*	14µM*	79µM*	20µM*	6.3*
CCCCC[C@H](O)/C=C/C=C/C=C/[C@@H](O)C/C=C\CCCC(=O)O	·	·	·	·	-9%	·	·
COc1ccc(Cl)cc1NC(=S)NCCc1ccc(F)cc1	43%	-13%	2%	-4%	-5%	-27%	·
Cc1cc(C)cc(C(=O)Nc2ccc(N3CCCC3)cc2)c1	-13%	-10%	-127%	?	50µM*	?	0.71*
COC(=O)c1c(-c2cccs2)csc1NC(=O)COc1ccccc1	-8%	·	1.8µM*	-28%	·	?	4.1*
COc1ccc2c(c1)CCc1cnoc1-2	49%	-3%	·	10%	·	·	·
COc1ccc(-c2nc(CS(=O)(=O)CC(=O)NC3CCC(C)CC3)c(C)o2)cc1 (stereo unspecified)	67%	-10%	-7%	-21%	2%	17%[57.1 µM]	·
Cc1oc(-c2ccccc2)cc1C(=O)Nc1ccc(N(C)C)cc1	?	-1%	2.2µM*	50µM*	-14%	20µM*	1.8*
CCn1c2ccccc2c2cc(CN3CCN(Cc4ccc(Br)cc4)CC3)ccc21	?	·	0.89µM*	4.5µM*	·	25µM*	25*
CCn1c(SCC(=O)N2CCCC2)nnc1-c1ccc(N)cc1	-7%	-27%	1.1µM*	12%[11.4 µM]	-10%	0%	1.6*
CC(C)C(=O)Nc1ccc(N2CCCC2)cc1	3%	-3%	?	?	79µM*	-38%	1*
Cc1ccc(-c2nn3c(C)nnc3s2)cc1NC(=O)c1ccc(-c2cccc(Cl)c2)o1	55%	?	?	?	22µM*	-8%	?
CNc1ncncc1-c1ccccc1C(F)(F)F	·	·	?	·	?	·	·	RGS4 inh=27*
O=[N+]([O-])c1cc([N+](=O)[O-])c(Oc2c(F)cccc2F)cc1NN1CCCCC1	?	-1%	-48%	?	19%	?	·
O=C(c1cccnc1)N1CCN(C(=O)c2ccco2)CC1	15%	-10%	6%[59 µM]	3%	13%	0%	·
COc1ccc(OC)c(NC(=O)CSc2ccc(-c3cccs3)nn2)c1	-15%	·	2.8µM*	?	·	-19%	10*

Compound activity as filed in PubChem BioAssay.
